From PubChem BioAssay (NCI)
This is part of a sample that, as a whole, favours compounds with a hit. Of some 79,000 tested, about 15% had one in any assay. No stated cut-off is given here; in the data, active means growth inhibition above about 70%; inactive means the rest.

What was measured:
[1] = NCI Yeast Anticancer Drug Screen. Data for the rad50 strain (AID 155);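 further: 0% = growth of vehicle-only cultures of the same strain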; conditions: S. cerevisiae rad50 strain growth inhibition; at 50.0 µM; hits give high values
Summary of the method: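 Relative growth inhibition (compound vs vehicle) was measured in yeast with a defined repair-gene alteration.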

[2] = NCI Yeast Anticancer Drug Screen. Data for the mec2-1 strain (AID 157); conditions: S. cerevisiae mec2-1 strain, at 50.0 µM, hits give high values
Summary of the method: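 Each compound was tested on mec2-1 yeast, a strain altered in DNA damage repair or cell cycle control. Growth inhibition is reported relative to vehicle.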

[3] = NCI Yeast Anticancer Drug Screen. Data for the sgs1 mgt1 strain (AID 161);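 further: 0% = growth of cultures given vehicle only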; conditions: S. cerevisiae sgs1 mgt1 strain, at 50.0 µM, hits give high values
Summary of the method: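 Inhibition of yeast growth, normalised to vehicle-treated controls, is reported for a strain bearing genetic alterations in DNA damage repair.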

[4] = NCI Yeast Anticancer Drug Screen. Data for the cln2 rad14 strain (AID 165);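 further: 0% = growth equal to vehicle treated cultures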; conditions: S. cerevisiae cln2 rad14 strain, at 50.0 µM, hits give high values
Summary of the method: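 Test compounds were added to cln2 rad14 yeast cultures; inhibition of growth was then determined by comparison with vehicle treatment.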

[5] = NCI Yeast Anticancer Drug Screen. Data for the bub3 strain (AID 167); conditions: S. cerevisiae bub3 mutant strain, at 50.0 µM, hits give high values
Summary of the method: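 Screening used yeast with an engineered genetic alteration affecting cell cycle control. Compound-exposed cultures were compared with vehicle cultures, and reduced growth was taken as inhibition.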

[6] = NCI Yeast Anticancer Drug Screen. Data for the mlh1 rad18 strain (AID 175); conditions: S. cerevisiae mlh1 rad18 strain growth inhibition; at 50.0 µM; hits give high values
Summary of the method: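 Inhibition values reflect reduced growth of mutant yeast versus vehicle-treated controls following compound exposure; the mutations affect DNA damage repair.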

Measured: growth inhibition

COc1ccccc1/C=N/NC(=O)CCCCCCCCC(=O)N/N=C/c1ccccc1OC
inactive: [1] 0.95% | [2] -4% | [3] -4.4% | [4] -11.2% | [5] -5.5% | [6] 14.5%

Cc1ccc(NC(=O)Oc2ccccc2C(=O)OCc2ccccc2)cc1
inactive: [1] 5.3% | [2] 7.1% | [3] 6.25% | [4] 20.1% | [5] 8.25% | [6] 1.25%

NC1CCC2(O)c3ccccc3C2C1 (stereo not given)
inactive: [1] -0.95% | [2] 0.05% | [3] 22.2% | [4] 18.9% | [5] 5.7% | [6] 7.35%

COC(=O)CCCN1C(=O)c2ccccc2C1=O
inactive: [1] -8.15% | [2] -12.7% | [3] -20.8% | [4] -69.8% | [5] 5.6% | [6] -3.95%

COc1cc(C(=O)O)ccc1OC(C)=O
inactive: [1] 7.4% | [2] -20.1% | [3] -2.15% | [4] 2.15% | [5] -6.6% | [6] 1.35%

COc1cc(C[C@H]2C(=O)OCC2Cc2ccc(OC)c(OC)c2)ccc1O (stereo not given in full)
inactive: [1] -39.1% | [2] -60.6% | [3] -26.9% | [4] -5.2% | [5] 2.05% | [6] -22.3%

COC(=O)C(=O)C(C)C(=O)C(C)c1nc(NC(=O)Nc2ccc(Cl)cc2)n[nH]1 (stereo not given)
inactive: [1] 1.65% | [2] -3.7% | [3] 3% | [4] -32% | [5] 13.4% | [6] 7.1%

CC(=O)c1cc(Cl)ccc1Cl
inactive: [1] 23.9% | [2] -6.2% | [3] -0.8% | [4] 33% | [5] -3.05% | [6] 26.1%

O=C(NCCN1CCNCC1)c1ccc(Cl)cc1
inactive: [1] 26.9% | [2] 40% | [3] 30.8% | [4] 63% | [5] 33.6% | [6] 40.2%

N#C/C(=C\c1ccc2c(c1)OCO2)C(=O)N/N=C/c1ccc2c(c1)OCO2
inactive: [1] 4.6% | [2] 17.3% | [3] 5.4% | [4] -13.7% | [5] -0.1% | [6] 2.95%

O=C(/C(=C(/Br)I)c1ccccc1)c1ccccc1
inactive: [1] -13.8% | [2] 16% | [3] 26.6% | [4] 14.1% | [5] 42.6% | [6] 28.4%

CCCCOC(=O)CNC(=O)OC(C)(C)C
inactive: [1] -4.5% | [2] 11.8% | [3] -10.1% | [4] -2.1% | [5] -3.25% | [6] -15.5%

CN(Cc1cccc(Cl)c1)C(=O)NC(C)(C)C
inactive: [1] 2.85% | [2] -6.85% | [3] 15.8% | [4] 4.2% | [5] 14.6% | [6] 0.05%

CC1SC2=NC3=C(c4ccccc4C3=O)C(c3ccc(Br)cc3)N2C1=O (stereo not given)
inactive: [1] -37.5% | [2] -15.9% | [3] -36.3% | [4] -15.8% | [5] -37% | [6] -32.8%

O=[N+]([O-])c1ccc(N=Nc2ccc(N(CCO)CCO)cc2)cc1
inactive: [1] -5.7% | [2] -8.35% | [3] 24% | [4] 1.25% | [5] 20.2% | [6] 6.1%

COc1ccc(C(=O)OC2CCCN(C(=O)c3ccc(OC)cc3)C2)cc1 (stereo not given)
inactive: [1] 0.75% | [2] 2.5% | [3] 0.8% | [4] 0.8% | [5] 10.7% | [6] -5.55%

Cc1cc(N=Nc2cc(Br)cc(Br)c2)cc(C)c1N
inactive: [1] 10.8% | [2] 1.3% | [3] 18.1% | [4] -12.2% | [5] 3.55% | [6] 7.65%

COc1ccc(OC(=O)Nc2cccc(C(C)=O)c2)cc1
inactive: [1] 8.35% | [2] 42.3% | [3] 9.9% | [4] 1.8% | [5] 22.1% | [6] 3.15%

Cc1nc(-c2cccnc2)sc1C(=O)/C=C/c1cccc([N+](=O)[O-])c1
inactive: [1] 27.1% | [2] 10.6% | [3] 23.9% | [4] 32.2% | [5] 5.6% | [6] 38.9%

O=C1CCCc2ccc([N+](=O)[O-])c(O)c21
inactive: [1] 11% | [2] 10.1% | [3] -2.55% | [4] 4.4% | [5] 9.8% | [6] 8.65%
